Only some compounds are listed: those with a hit (about 14% of all), similar ones and a draw of the others.
USP10 inh: inhibitors of human USP10 deubiquitinase; Ubiquitin carboxyl-terminal hydrolase 10 (Homo sapiens), Q14694; 47,000 tested, 1.1% active; purified USP10, Ub-rhodamine fluorescence, 60 min; AID 1645856, 2021; inhibition, % at 20 µM
USP8 block: inhibitors of human USP8 deubiquitinase; 47,000 tested, 4.2% active; AID 1645853, 2021; Ubiquitin carboxyl-terminal hydrolase 8 (Homo sapiens), P40818; purified USP8, Ub-rhodamine cleavage fluorescence, 30 min; inhibition, % at 20 µM
USP28 block: inhibitors of human USP28 deubiquitinase; Ubiquitin carboxyl-terminal hydrolase 28 (Homo sapiens), Q96RU2; purified USP28, Ub-rhodamine cleavage fluorescence, 30 min; inhibition, % at 25 µM; 47,000 tested, 3% active
USP30 inh: inhibitors of human USP30 deubiquitinase. Ubiquitin carboxyl-terminal hydrolase 30 (Homo sapiens), Q70CQ3. purified USP30, Ub-rhodamine cleavage fluorescence. inhibition, % at 25 µM. 47,000 tested, 5.3% active. AID 1645860, 2021
USP17 block: inhibitors of human USP17 deubiquitinase; purified USP17, Ub-rhodamine cleavage fluorescence, 3 h; inhibition, % at 50 µM; Ubiquitin carboxyl-terminal hydrolase 17-like protein 5 (Homo sapiens), A8MUK1; AID 1645855, 2021; 47,000 tested, 6.5% active
Target sequence (A8MUK1 whole entry, looked up): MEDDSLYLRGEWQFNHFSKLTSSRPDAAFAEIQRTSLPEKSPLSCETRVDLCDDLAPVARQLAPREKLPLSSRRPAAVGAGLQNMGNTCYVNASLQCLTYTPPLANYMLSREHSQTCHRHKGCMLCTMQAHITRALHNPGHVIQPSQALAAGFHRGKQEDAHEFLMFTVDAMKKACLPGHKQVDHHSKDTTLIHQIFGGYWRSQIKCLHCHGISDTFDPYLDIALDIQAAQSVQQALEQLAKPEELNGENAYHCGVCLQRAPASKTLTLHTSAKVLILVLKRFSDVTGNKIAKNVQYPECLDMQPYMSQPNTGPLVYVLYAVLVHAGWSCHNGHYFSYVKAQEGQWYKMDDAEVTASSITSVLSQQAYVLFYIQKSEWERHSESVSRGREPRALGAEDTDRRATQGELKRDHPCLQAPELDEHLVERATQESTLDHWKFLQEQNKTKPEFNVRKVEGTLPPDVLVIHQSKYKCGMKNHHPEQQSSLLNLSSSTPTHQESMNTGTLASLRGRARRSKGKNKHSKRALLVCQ
Numbers stand for hits; . = inactive; / = not tested or not shown. No stated cut-off is given here; in the data, active means inhibition above about 30%; inactive means the rest.

SMILES	USP10 inh	USP8 block	USP28 block	USP30 inh	USP17 block
O=C(Cn1c(-c2ccc(F)cc2)nc2ccccc21)NC1CCCCC1	.	34	.	.	.
NC(=S)N=Nc1c(O)[nH]c2ccc(Br)cc12	.	.	.	33.8	.
CSc1ncccc1C(=O)NC1(O)C(=O)c2ccccc2C1=O	41	83	.	46	95
CCOC(=O)C(C)Sc1ncnc2c1sc1nc(N3CCCC3)c3c(c12)CC(C)(C)OC3 (centres undefined)	.	46	.	.	.
NC(=O)c1nc(C2CCCCC2)nc2c1[nH]c(=O)n2-c1ccc2c(c1)OCO2	.	.	.	.	.
Cn1c(=O)c2c(SCC(=O)N3CCCC3)nc(-c3ccccc3)nc2n(C)c1=O	.	.	.	.	.
N#Cc1c2ccc(OCc3ccc(Br)cc3)cc2n2ccccc12	.	.	.	.	.
Oc1ccc2ccccc2c1CN1CCCC1	.	38	.	.	.
CCn1c(CCNC(=O)c2ccccc2)nc2ccccc21	.	.	/	/	.
O=c1[nH]/c(=C\c2ccccc2)c(=O)[nH]/c1=C\c1ccccc1	.	.	.	.	.
Cc1c(CC(=O)Nc2nn[nH]n2)c(=O)oc2cc3c(cc12)CCC1(CCCCC1)O3	.	.	.	58	.
Cc1ccc(CNC(=O)Cn2c(-c3ccccc3)nc(C)cc2=O)cc1	.	.	.	.	.
COc1ccc(NC(=O)Nc2cccc(-c3nnc(-c4ccccc4)o3)c2)cc1OC	.	.	.	51.0	.
O=C(CCS(=O)(=O)c1ccccc1Cl)N1CCc2ccccc21	.	.	.	.	.
CCCc1cnc(N2CCN(CC(=O)Nc3ccc(C(C)=O)cc3)CC2)nc1	.	.	.	.	.
O=C(Cn1cncc(-c2nc(-c3ccccc3)cs2)c1=O)NC1CCCC1	.	.	35.5	48.9	66.5
O=C(CSc1cn(Cc2ccccc2)c2ccccc12)Nc1ccc2c(c1)OCCO2	.	.	60	48	/
Cc1ccc(C(=O)NCC2COCCO2)cc1NC(=O)c1nsc2ccccc12 (centres undefined)	.	.	.	.	.
Cc1ccc(CCNC(=O)c2nn(C34CC5CC(CC(C5)C3)C4)cc2[N+](=O)[O-])cc1	.	.	.	47	.
CC(C)Cn1c(N2CCNCC2)nc2c1c(=O)[nH]c(=O)n2C	.	.	.	47	.
O=C(c1sc2ccccc2c1C1CCNC1)N1CCOCC1 (centres undefined)	.	.	.	.	.
O=C(Nc1ccc2c(c1)OCCO2)Nc1nnc(CC(=O)N2CCOCC2)s1	.	.	.	.	.
COC(=O)[C@H](Cc1ccc(O)cc1)NC(=O)c1ccc(Cl)cc1	.	.	.	.	.
Cc1ccc(NC(=O)Cc2ccc(-c3ccccc3)cc2)c(C)c1	.	.	.	.	.
Cc1ccc(N2CC(c3nc4ccccc4n3CCCCOc3ccccc3)CC2=O)cc1 (centres undefined)	.	.	.	52	.
SMILES	USP10 inh	USP8 block	USP28 block	USP30 inh	USP17 block
CC(=O)Nc1cccc(C(=O)Nc2ccc(N3CCCC3=O)cc2)c1	.	.	.	.	.
Cc1cc(O)ccc1NC(=O)CC(NCCc1ccccc1)C(=O)O (centres undefined)	.	30.8	.	.	.
CCCCOc1ccc(C(=O)Nc2c3c(nn2-c2ccccc2C)CSC3)cc1	.	.	.	.	46
CCOC(=O)C1CCN(C(=O)c2cnc(-c3ccccc3)nc2-c2ccncc2)CC1	.	.	.	.	.
O=C1Cc2ccccc2C(=O)N1c1ccc2c(c1)OCO2	.	82	36	.	66
CCN(c1ccc(NC(=O)CSc2nccc(=O)[nH]2)cc1)C(C)C	.	58.8	.	.	.
O=C(NCc1ccc(C(F)(F)F)cc1)C1CCN(c2nc3nc[nH]c(=O)c3s2)CC1	.	.	.	.	42
Cc1cccc(C(=O)Nc2nnc(Cc3cn(C)c4ccccc34)s2)c1	.	33.5	.	.	.
CNC(=O)c1c2n(c3ncccc13)CCN(S(=O)(=O)c1ccc(-c3ccccc3)cc1)C2	34	.	.	.	52
CC1(C)Cc2nc(-c3ccccc3)nc(SCC(=O)Nc3ccccc3)c2CO1	.	.	.	.	.
O=c1[nH]c2cc3c(cc2cc1CNCc1ccc2c(c1)OCO2)OCCO3	.	.	.	.	.
Cc1ccccc1C(=O)NCCn1cc(SCC(=O)Nc2ccc3c(c2)OCCO3)c2ccccc21	.	.	57	89	.
COc1ccc(-n2nnc(C(=O)NCc3ccc(F)cc3F)n2)cc1	.	.	.	.	.
O=C(NC1CCCC1)c1cccc(NC(=O)c2nsc3ccccc23)c1	.	.	/	/	31
Cc1sc2ncnc(OCc3ccc([N+](=O)[O-])cc3)c2c1C	.	.	46	.	.
O=C(Nc1ccccc1N1CCOCC1)Nc1cccc2ccccc12	.	.	.	.	.
O=C(NCCc1c[nH]c2ccccc12)NCc1ccc(Cl)cc1Cl	.	.	.	32	.
CCn1nc(-n2cnnc2)c(NC(=O)c2ccc(Br)cc2)c1C	.	.	.	.	.
COc1cc(N2CC[C@H]3O[C@@H](C(=O)NC4CCCC4)CC[C@H]32)ncn1	.	.	.	.	.
O=c1[nH]c2cc3c(cc2c(=O)n1Cc1nc(-c2ccc(F)cc2)no1)OCO3	.	.	.	.	.
O=C(CC(C(=O)O)c1c(F)cccc1Cl)c1ccc(Cl)cc1 (centres undefined)	.	.	.	.	.
Cc1ccc2nnc(-c3ccccc3)c(C(=O)N3CCN(c4ccccn4)CC3)c2c1	.	.	.	.	50.3
CCOc1ccccc1-c1noc(CCCC(=O)Nc2ccccc2)n1	.	.	.	.	.
NC=C1NC(=O)c2ccccc2N1	.	.	.	.	.
CC(=O)O[C@@H](C/C=C(\C)C(=O)O)[C@@H](C)[C@H]1C[C@H](OC(C)=O)[C@@]2(C)C3=CC[C@H]4C(C)(C)[C@H](OC(C)=O)CC[C@]4(C)C3=CC[C@]12C	95.2	92.2	99.9	101.1	100.2
CC(C)Cc1nc2sc3c(SCCc4ccccc4)ncnc3c2c2c1COC(C)(C)C2	.	.	.	.	.
COc1cccc(NC(=O)Cn2cnc(NC(=O)c3ccccc3)n2)c1	.	.	.	.	.
COc1ccc(-c2nnc(SCc3ccccc3C#N)o2)c(OC)c1	.	.	.	50	.
O=C(Nc1cccc(F)c1)Nc1cccc(-c2nnc(-c3ccccc3)o2)c1	32.4	30.6	72.2	91.3	88.6

Assay outcomes: PubChem BioAssay, Buhrlage Lab, Dana-Farber Cancer Institute and Novartis Institutes for BioMedical Research (Cambridge, Mass)
